The text below walks through data of PubChem BioAssay (NCI).

SMILES strings stand for the structures. The panel holds about 79,000 compounds, 15% with a hit somewhere; the sample as a whole holds those more often. A number with no mark means an inactive call. The source made the active and inactive calls. Rule as the data show it: active = growth inhibition above about 70%; inactive = the rest.

Assay [1] in a line: NCI Yeast Anticancer Drug Screen. Data for the rad50 strain (AID 155).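 Also: 0% = growth of vehicle-only cultures of the same strain.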 To be noted: S. cerevisiae rad50 strain growth inhibition, stronger effect = higher value. Put shortly: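 Inhibition values express reduced yeast growth in compound-treated cultures relative to vehicle-treated controls.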
Assay [2] can be described thus: NCI Yeast Anticancer Drug Screen. Data for the mec2-1 strain (AID 157). The settings on record: S. cerevisiae mec2-1 strain, stronger effect = higher value. Put shortly:
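Vehicle-treated cultures served as reference for growth inhibition of compound-exposed mec2-1 yeast.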

Assay [3] in a line: NCI Yeast Anticancer Drug Screen. Data for the sgs1 mgt1 strain (AID 161).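 Also: 0% = growth of cultures given vehicle only.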 To be noted: S. cerevisiae sgs1 mgt1 strain, stronger effect = higher value. The procedure, abridged:
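Test agents were incubated with a DNA-repair-mutant yeast strain. Growth was then read and compared against vehicle-treated controls.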

Assay [4] can be described thus: NCI Yeast Anticancer Drug Screen. Data for the cln2 rad14 strain (AID 165).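 Also: 0% = growth equal to vehicle treated cultures.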 To be noted: S. cerevisiae cln2 rad14 strain, stronger effect = higher value. Put shortly: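 Each compound was tested on cln2 rad14 yeast. Inhibition of growth was calculated against vehicle-exposed controls.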
Assay [5] is described as follows: NCI Yeast Anticancer Drug Screen. Data for the bub3 strain (AID 167). The settings on record: S. cerevisiae bub3 mutant strain, stronger effect = higher value. Put shortly: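 Steps: expose the mutant yeast strain to compound; grow alongside vehicle-treated cultures; measure growth; express inhibition against the vehicle cultures.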
The nature of assay [6]: NCI Yeast Anticancer Drug Screen. Data for the mlh1 rad18 strain (AID 175). To be noted: S. cerevisiae mlh1 rad18 strain growth inhibition, stronger effect = higher value. Put shortly:
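Vehicle-treated cultures served as the reference for growth inhibition in a yeast strain carrying DNA damage repair alterations exposed to each compound.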

The mark [7] stands for this setting: at 5.0 µM (retest, dose inferred, filed as 0.5).
Setting [8] is: at 50.0 µM (retest, dose inferred, filed as 5.0).

With `O=C1O/C(=C2\OC(=O)c3ccccc32)c2ccccc21`, the growth inhibition in assay [1] (setting [7]) is 9%; in assay [1] (setting [8]), 22%; in assay [1] (at 50.0 µM) it was -13.4%; in assay [2] (setting [7]) it was 0%; in assay [2] (setting [8]), 0%; in assay [2] (at 50.0 µM), 7.55%. Further, the growth inhibition was 4% in assay [3] (setting [7]); 1% in assay [3] (setting [8]); -28.3% in assay [3] (at 50.0 µM); 1% in assay [4] (setting [7]); 3% in assay [4] (setting [8]); 47.8% in assay [4] (at 50.0 µM). The growth inhibition was 1% in assay [5] (setting [7]); 2% in assay [5] (setting [8]); 5.25% in assay [5] (at 50.0 µM); 16% in assay [6] (setting [7]); -1% in assay [6] (setting [8]); -18.1% in assay [6] (at 50.0 µM).

Consider `CCCCc1c2c(nc3c1CC/C(=C\c1ccc([N+](=O)[O-])cc1)C3=O)CCCC2`, for which the growth inhibition was 92% (active) in assay [1] (setting [7]); 92% (active) in assay [1] (setting [8]); 88.5% (active) in assay [1] (at 50.0 µM); 97% (active) in assay [2] (setting [7]); 94% (active) in assay [2] (setting [8]); 92.6% (active) in assay [2] (at 50.0 µM). Also, the growth inhibition was 38% in assay [3] (setting [7]); 92% (active) in assay [3] (setting [8]); 89.8% (active) in assay [3] (at 50.0 µM); 97% (active) in assay [4] (setting [7]); 93% (active) in assay [4] (setting [8]); 88.1% (active) in assay [4] (at 50.0 µM). The growth inhibition in assay [5] (setting [7]) is 98% (active); in assay [5] (setting [8]) it was 91% (active); in assay [5] (at 50.0 µM), 88.5% (active); in assay [6] (setting [7]), 96% (active); in assay [6] (setting [8]) it was 88% (active); in assay [6] (at 50.0 µM) it was 89.6% (active).

Turning to `CCC(C)c1ccc(O)c(C(C)c2ccccc2)c1` (configuration not stated), the growth inhibition in assay [1] (setting [7]) is 44%; in assay [1] (setting [8]), 70% (active); in assay [1] (at 50.0 µM), 89.6% (active); in assay [2] (setting [7]) it was 41%; in assay [2] (setting [8]) it was 68%; in assay [2] (at 50.0 µM) it was 92.2% (active). Also, the growth inhibition in assay [3] (setting [7]) was 19%; in assay [3] (setting [8]) it was 97% (active); in assay [3] (at 50.0 µM) it was 92.9% (active); in assay [4] (setting [7]), 49%; in assay [4] (setting [8]) it was 101% (active); in assay [4] (at 50.0 µM), 90.3% (active). Further, the growth inhibition in assay [5] (setting [7]) was 15%; in assay [5] (setting [8]), 100% (active); in assay [5] (at 50.0 µM), 91% (active); in assay [6] (setting [7]) it was 40%; in assay [6] (setting [8]) it was 61%; in assay [6] (at 50.0 µM), 90.5% (active).

`O=P1(NCC2CCCO2)OCC2(CO1)COP(=O)(NCC1CCCO1)OC2` (configuration not stated): the growth inhibition was 99% (active) in assay [1] (setting [7]); 95% (active) in assay [1] (setting [8]); 47.3% in assay [1] (at 50.0 µM); 100% (active) in assay [2] (setting [7]); 98% (active) in assay [2] (setting [8]); 99.6% (active) in assay [2] (at 50.0 µM). The growth inhibition in assay [3] (setting [7]) is 100% (active); in assay [3] (setting [8]), 98% (active); in assay [3] (at 50.0 µM) it was 99% (active); in assay [4] (setting [7]), 99% (active); in assay [4] (setting [8]), 96% (active); in assay [4] (at 50.0 µM), 98.4% (active). The growth inhibition is 99% (active) in assay [5] (setting [7]); 97% (active) in assay [5] (setting [8]); 98.5% (active) in assay [5] (at 50.0 µM); 100% (active) in assay [6] (setting [7]); 96% (active) in assay [6] (setting [8]); 98.7% (active) in assay [6] (at 50.0 µM).

Regarding `CN(C)C(=S)/N=c1\ss/c(=N\C(=S)N(C)C)n1Cc1ccco1`, the growth inhibition in assay [1] (setting [7]) was -2%; in assay [1] (setting [8]) it was 2%; in assay [1] (at 50.0 µM) it was 12.2%; in assay [2] (setting [7]), -2%; in assay [2] (setting [8]), 0%; in assay [2] (at 50.0 µM), -10.7%. Besides, the growth inhibition in assay [3] (setting [7]) was -2%; in assay [3] (setting [8]), 4%; in assay [3] (at 50.0 µM) it was -2.7%; in assay [4] (setting [7]), -4%; in assay [4] (setting [8]), 3%; in assay [4] (at 50.0 µM), 9.1%. For the same compound, the growth inhibition is 0% in assay [5] (setting [7]); -1% in assay [5] (setting [8]); -3.05% in assay [5] (at 50.0 µM); -1% in assay [6] (setting [7]); 2% in assay [6] (setting [8]); -3.15% in assay [6] (at 50.0 µM).

Regarding `CCOC(=O)/C(=C\c1cccc([N+](=O)[O-])c1)C(C)=O`, the growth inhibition in assay [1] (setting [7]) is 36%; in assay [1] (setting [8]), 98% (active); in assay [1] (at 50.0 µM), 93.2% (active); in assay [2] (setting [7]), 24%; in assay [2] (setting [8]), 99% (active); in assay [2] (at 50.0 µM), 94.8% (active). Besides, the growth inhibition in assay [3] (setting [7]) was 33%; in assay [3] (setting [8]), 99% (active); in assay [3] (at 50.0 µM), 93.2% (active); in assay [4] (setting [7]), 27%; in assay [4] (setting [8]), 98% (active); in assay [4] (at 50.0 µM), 90.5% (active). Moreover, the growth inhibition is 62% in assay [5] (setting [7]); 99% (active) in assay [5] (setting [8]); 92% (active) in assay [5] (at 50.0 µM); 41% in assay [6] (setting [7]); 99% (active) in assay [6] (setting [8]); 92.3% (active) in assay [6] (at 50.0 µM).

As for `Cc1ccc(SCc2ccccc2Cl)nn1`, the growth inhibition was -2% in assay [1] (setting [7]); 3% in assay [1] (setting [8]); 6.6% in assay [1] (at 50.0 µM); -9% in assay [2] (setting [7]); 11% in assay [2] (setting [8]); -2.15% in assay [2] (at 50.0 µM). In addition, the growth inhibition in assay [3] (setting [7]) is -8%; in assay [3] (setting [8]), 17%; in assay [3] (at 50.0 µM) it was -2.3%; in assay [4] (setting [7]), 3%; in assay [4] (setting [8]) it was 20%; in assay [4] (at 50.0 µM) it was 31.1%. Besides, the growth inhibition in assay [5] (setting [7]) was 6%; in assay [5] (setting [8]), 34%; in assay [5] (at 50.0 µM) it was 15.4%; in assay [6] (setting [7]), -1%; in assay [6] (setting [8]), 19%; in assay [6] (at 50.0 µM), 4.75%.

In the case of `C/C(=N/O)c1ccc2c(c1)C(C)c1ccccc1-2` (configuration not stated), the growth inhibition was -147% in assay [1] (setting [7]); -142% in assay [1] (setting [8]); 35.2% in assay [1] (at 50.0 µM); -53% in assay [2] (setting [7]); -54% in assay [2] (setting [8]); 45.9% in assay [2] (at 50.0 µM). For the same compound, the growth inhibition in assay [3] (setting [7]) is -59%; in assay [3] (setting [8]) it was -65%; in assay [3] (at 50.0 µM), 34.5%; in assay [4] (setting [7]) it was -60%; in assay [4] (setting [8]), -66%; in assay [4] (at 50.0 µM), 77.4% (active). The growth inhibition in assay [5] (setting [7]) was -62%; in assay [5] (setting [8]) it was -54%; in assay [5] (at 50.0 µM), 78.2% (active); in assay [6] (setting [7]), -113%; in assay [6] (setting [8]), -103%; in assay [6] (at 50.0 µM), 75% (active).

Consider `COc1ccc(CC/C(=N/O)c2ccccc2)cc1`, for which the growth inhibition in assay [1] (setting [7]) was 0%; in assay [1] (setting [8]), 92% (active); in assay [1] (at 50.0 µM), 97% (active); in assay [2] (setting [7]) it was -3%; in assay [2] (setting [8]) it was 97% (active); in assay [2] (at 50.0 µM) it was 96.9% (active). Further, the growth inhibition in assay [3] (setting [7]) is 8%; in assay [3] (setting [8]) it was 94% (active); in assay [3] (at 50.0 µM), 93.8% (active); in assay [4] (setting [7]), -10%; in assay [4] (setting [8]), 74% (active); in assay [4] (at 50.0 µM) it was 97% (active). In addition, the growth inhibition in assay [5] (setting [7]) was 1%; in assay [5] (setting [8]) it was 90% (active); in assay [5] (at 50.0 µM), 98% (active); in assay [6] (setting [7]), -9%; in assay [6] (setting [8]), 96% (active); in assay [6] (at 50.0 µM), 96.9% (active).
